Bioassay records as filed in PubChem BioAssay.
Compounds with a hit are over-represented: about 3.4% of the library has one in this group of screens.
TEAD-YAP block: TEAD-YAP interaction inhibition; inhibition, % at 9.12 µM; HEK-TIYL cells, TEAD-Gal4/YAP UAS-luciferase luminescence; 1.4% of 640,000 active; AID 1259422; in the data active means inhibition above about 32%;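 further: 0% = median of test compound wells and 100% = reference inhibitor wells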
FBW7 act: activators of human E3 ligase FBW7 | AlphaScreen FBW7–phospho-cyclin E peptide binding, activator screen | 0.13% of 650,000 active | normalized activity (activation), % at 26.1 µM | Q969H0; in the data active means normalized activity above about 1.9%;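 further: purified mutant Fbw7 with reduced substrate affinity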
MITF inh: blocks human microphthalmia-associated transcription factor | AID 1259374 | O75030 | 0.91% of 650,000 active | inhibition, % at 2.6 µM | AlphaScreen MITF homodimerization, bead proximity signal; in the data active means inhibition above about 50%;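 further: 0% = vehicle wells with protein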
GPR151 activ: activators of human GPR151. activation, % at 11.2 µM. Q8TDV0. PathHunter beta-arrestin GPR151 cells, luminescence. 1% of 650,000 active. AID 1508602; in the data active means activation above about 4.9%;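 further: 0% = median of compound wells and 100% = cells with positive control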
Target sequence (Q8TDV0 whole entry, looked up): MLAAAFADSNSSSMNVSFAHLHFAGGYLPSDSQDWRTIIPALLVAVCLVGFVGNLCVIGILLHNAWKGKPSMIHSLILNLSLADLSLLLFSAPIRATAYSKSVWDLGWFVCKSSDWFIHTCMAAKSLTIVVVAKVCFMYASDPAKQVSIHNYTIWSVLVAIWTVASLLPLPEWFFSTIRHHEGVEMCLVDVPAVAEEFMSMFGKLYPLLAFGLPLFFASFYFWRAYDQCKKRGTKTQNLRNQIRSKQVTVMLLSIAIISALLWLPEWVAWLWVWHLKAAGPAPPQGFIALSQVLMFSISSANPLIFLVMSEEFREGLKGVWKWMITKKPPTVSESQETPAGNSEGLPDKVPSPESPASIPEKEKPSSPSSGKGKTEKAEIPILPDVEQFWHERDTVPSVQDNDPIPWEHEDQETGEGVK
Active calls of the source: *; . = not tested or not shown.

SMILES | TEAD-YAP block | FBW7 act | MITF inh | GPR151 activ
COc1ccc(C2CC(=O)C3=C(C2)Nc2ccccc2N(C(C)=O)C3c2cccc(OC)c2)cc1 (configuration not stated) | 15 | 0 | 12 | -1
Cc1cc(=O)[nH]c2nnc(SCC(=O)NCc3ccc4c(c3)OCO4)n12 | 8 | 1 | 13 | -2
O=C(Nc1cc(-c2ccccc2OCc2ccccc2)ccn1)C1CCOC1 (configuration not stated) | 89* | 0 | 11 | 0
CCOC(=O)c1c(-c2ccccc2)oc2ccc(OCC(=O)c3ccc(Br)cc3)cc12 | -3 | 0 | 13 | -1
C[C@H]1CC[C@H]2C(=O)O[C@H](CO)CN2[C@@H]1c1ccc(Br)cc1 | . | 0 | 5 | -1
COc1cc(/C=C(/C#N)c2nc(-c3ccc(F)cc3)cs2)ccc1O | -22 | 0 | -4 | 3
Cn1cc(-c2ccc(-c3ccnc(Nc4ccc(-n5cnc(N6CCOCC6)n5)cc4)n3)cc2)cn1 | -5 | 0 | 6 | -1
O=c1c(O[C@@H]2O[C@H](CO)[C@H](O)[C@H](O)[C@H]2O)c(-c2ccc(O)c(O)c2)oc2cc(O)cc(O)c12 | -7 | 0 | -9 | 0
CC(=O)Nc1cccc(NC(=O)c2cc3ccccc3oc2=O)c1 | 46* | 0 | -9 | -2
Cc1nn(-c2ccccc2)c2sc(C(=O)NN3CCN(C)CC3)cc12 | -4 | 0 | -4 | -1
O=C(CSc1nc2ccc(Nc3nc(N4CCOCC4)nc(N4CCOCC4)n3)cc2s1)NCC1CCCO1 (configuration not stated) | 6 | 1 | 1 | -1
CC1CC(C)(C)NC(=S)N1CC(=O)Nc1ccc(Br)cc1 (configuration not stated) | 5 | 0 | 7 | 1
CCN(CC)S(=O)(=O)c1ccc(C(=O)Nc2c3c(nn2-c2ccc(Cl)cc2)CS(=O)(=O)C3)cc1 | 0 | 0 | -1 | 0
Cc1nn(C)c(C)c1-c1nc(NCc2cccnc2)c2ncn(Cc3ccc(C(F)(F)F)cc3)c2n1 | -17 | 0 | 3 | -2
CCn1ccc(C(=O)N2CCC(Oc3nc4c(F)cc(F)cc4s3)CC2)n1 | 0 | 2.4* | 7 | 0
Cc1nn(C)c(C)c1-c1cc(NCCc2ccc(O)cc2)nc(N)n1 | 37* | 0 | 10 | 3
CCOC(=O)c1ccc(NC(=O)CC(C)c2ccccc2)cc1 (configuration not stated) | -7 | 0 | -1 | 1
CCOC(=O)C1CCCN(C2CCC(=O)N(Cc3ccc(OC)cc3)CC2)C1 (configuration not stated) | 5 | 0 | 3 | 0
CC(C)n1c(N2CCC(N3CCOCC3)CC2)nc2c(NCCc3ccc(O)cc3)ncnc21 | 3 | 0 | 3 | -1
CC(C)(C)C(=O)COC(=O)c1cccc(S(=O)(=O)N2CCCC2)c1 | 3 | 0 | 4 | 1
CC1CCCCN1Cc1cc(Cl)c2cccnc2c1O (configuration not stated) | 73* | -1 | 30 | 1
COc1cccc(OC)c1OCC(O)CN(CCO)CCO (configuration not stated) | 3 | 0 | -3 | -1
COc1cc(OC)cc(C(=O)Nc2ccc(N3CCN(C(=O)C(C)C)CC3)cc2)c1 | 47* | 0 | -2 | -1
N#C/C(=C\c1ccc(N2CCOCC2)cc1)c1nc2ccccc2s1 | 39* | 0 | 15 | -1
CCCc1sc(NC(=O)c2ccc(C)cc2)c(C(=O)O)c1C | 52* | 1 | 14 | -1
SMILES | TEAD-YAP block | FBW7 act | MITF inh | GPR151 activ
COc1ccc(/C(C)=N/Nc2ccc(C)cc2)c(O)c1 | 5 | 0 | 18 | 0
CCOc1ccc(C(=O)c2cc([N+](=O)[O-])ccc2N2CCOCC2)cc1 | 60* | 0 | 9 | 0
COc1cc([C@@H]2c3cc4c(cc3[C@H](O)[C@H]3COC(=O)[C@H]23)OCO4)cc(OC)c1OC | 43* | 0 | 4 | 4
O=C(COC(=O)c1ccccc1C(F)(F)F)c1ccc([N+](=O)[O-])cc1 | 38* | 0 | -10 | 0
O=C1CCCN1CCCNc1nc(Nc2ccc3ncccc3c2)nc2c1ncn2-c1ccsc1 | 52* | 0 | 11 | 0
Cc1ccc(C(=O)/C=C/Nc2ccccc2C(N)=O)cc1 | 56* | 0 | -3 | -5
O=c1c2ccccc2c(-c2ccc(Br)cc2)nn1-c1ccccc1 | 10 | 0 | 6 | -1
NC(=S)N/N=C/c1cc([N+](=O)[O-])ccc1O | -6 | -1 | 100* | -2
CCOC(=O)c1c(C)oc2cc(C)c(NS(=O)(=O)c3cccs3)cc12 | 46* | 0 | 5 | 1
O=C(Nc1ccc(C23CC4CC(CC(c5ccccc5)(C4)C2)C3)cc1)c1cc([N+](=O)[O-])ccc1Cl | 59* | 0 | 11 | -2
CCOc1cc(C(=O)Nc2ccccc2C(N)=O)cc(OCC)c1OCC | 37* | 0 | -6 | 0
COCCC(=O)NCC1Cc2c(F)ccc(-c3ccc(C(=O)C4CC4)cc3)c2O1 (configuration not stated) | -25 | 0 | 1 | -1
c1cnc(Nc2nc(NC3CC3)c3ncn(C4CCCCC4)c3n2)cn1 | 42* | 0 | 7 | 5
Cc1ccc(-n2c(O)c(C=Nc3ccc(S(N)(=O)=O)cc3)c3ccccc3c2=O)cc1C | 80* | 0 | 1 | -1
CCc1cc(-c2n[nH]c(C)c2-c2nc3ccccc3s2)c(O)cc1OC | 35* | 0 | 7 | 0
CCC(C)NC(=S)Nc1ncccc1C(=O)OC (configuration not stated) | 4 | 0 | 7 | 1
CCCNc1nc(Nc2ccc(-n3ccnc3)cc2)nc2c1ncn2-c1ccccc1 | 49* | 0 | 3 | 2
CC(C)n1c(Nc2ccccn2)nc2c(Nc3ccc(Oc4ccccc4)cc3)ncnc21 | 56* | 0 | 1 | 1
Cc1ccc(C(=O)[C@@H]2[C@@H](c3ccccc3F)C(C#N)(C#N)[C@H]3C=Cc4ccccc4N23)cc1 | -12 | 0 | -7 | 0
Cc1ccc(-c2c(N3CCN(c4ccccc4F)CC3)c(=O)c2=O)cc1 | 0 | 0 | -10 | 3
CCCNC(=O)c1ccc(S(=O)(=O)c2ccc(OC)cc2)c([N+](=O)[O-])c1 | 36* | 0 | -6 | 0
CCOC(=O)c1cnc2c(Cl)cccc2c1NCc1ccco1 | -8 | 0 | -10 | -1
O=C1C(Cl)=C(Nc2cccc(O)c2)C(=O)N1c1ccccc1Cl | 3 | 0 | 16 | 0
CCc1ccccc1NC(=O)CSc1nc2c(sc(=S)n2-c2ccc(C)cc2C)c(=O)n1-c1ccccc1 | 11 | 0 | -8 | 2
COc1ccc(N2C(=O)c3ccccc3NC2c2ccc(OCC(=O)Nc3ccc(F)cc3)cc2)cc1 (configuration not stated) | -40 | 0 | -2 | 0
SMILES | TEAD-YAP block | FBW7 act | MITF inh | GPR151 activ
COc1ccc(OC)c(NC(=O)CSc2nnc(-c3ccccc3)n2-n2cccc2)c1 | 6 | 0 | 14 | -1
Cc1ncc(CO)c(/C=N/Nc2ccc(C(F)(F)F)cc2[N+](=O)[O-])c1O | 4 | 0 | -10 | 1
O=C(COc1ccccc1-c1ccccc1)N/N=C/c1ccccn1 | 51* | 0 | 12 | 1
COc1ccc(-c2nc(=S)nc(CC(C)=O)[nH]2)cc1OC | 3 | 0 | -14 | -2
CN1CCN(C(=O)c2ccc(-c3nc(C(=O)Nc4ccc(Oc5ccccc5)cc4)cs3)cc2)CC1 | 44* | 1 | 14 | 3
CS(=O)(=O)N(CC(=O)NC1CCCC1)c1ccc(F)c(Cl)c1 | 7 | 0 | -1 | 0
COc1ccccc1N1CCN(C(=O)c2ncoc2-c2ccccc2C(F)(F)F)CC1 | 51* | 0 | -17 | 0
Cn1cc(CN[C@H]2C[C@H]3C(=O)N[C@@H](CO)C(=O)N3C2)c(-c2ccccc2)n1 | -6 | 0 | -9 | 1
CC(=O)Oc1ccc(/C=C2\N=C(c3ccc(C)c(C)c3)OC2=O)cc1 | -5 | 0 | 5 | -1
COc1ccc(C2Nc3ccccc3S(=O)(=O)N2Cc2ccccc2)cc1[N+](=O)[O-] (configuration not stated) | -3 | 0 | -7 | 0
COc1ccccc1N1CCN(C(=O)c2nc(SC)ncc2Cl)CC1 | 49* | 0 | -18 | 4
CC1(C)CC(=O)C=C(NNC(=O)Cc2ccccc2)C1 | -2 | 1 | 4 | -1
COc1ccc(OC)c(/C=C2/NC(=O)N(Cc3ccc(Br)cc3)C2=O)c1 | 3 | 0 | -4 | 2
O=C1CCCN1CCCNc1nc(Nc2cnccn2)nc2c1ncn2C1CCCCC1 | 35* | 0 | 6 | -2
